Reference: the supplement of paper PMC6555819

Test system: VDR:RXRa (NR concentration 270 nM, RXRa partner concentration 90 nM)
Assay: PBM binding z-score (relative to random genomic background probes); higher = stronger binding; sequences stand for … in GC…GCGATTGACAGCGTAGAATGAAGG
Protocol: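 Protein-binding microarray (Agilent 4x180K custom design, double-stranded 60-nt probes: 5' GC cap, 34-nt variable region, 24-nt constant primer region; full probe sequence given). Purified or IVT nuclear receptor:RXRα heterodimers (3:1 NR:RXRα, mostly 270:90 nM) or homodimers were incubated for 1 h in PBS with 2% milk and no ligand, then detected with Alexa488 antibodies. Fluorescence from o1-orientation probes (~5 replicates averaged) was converted to z-scores against 500 random hg19 background probes. Variable regions are seed direct-repeat (DR0–DR5) sites, all their single-nucleotide variants and half-site ablations.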

Sequence	PBM binding z-score
ATACCAAGGTGATCCTGAGGTCGTTGATACTAAC	3.42
ACTAGCAGCCCAAGGGTCACTCAAGATTAGTCCG	2.6
CGTCCGAGGTCAGCAGGTCAGTGAAAGCGACGTG	4.86
TGTCAAAGTTCAAGGGTAACGTAAGTATCCACAC	4.26
AGAACGAGGGCACGCTGAGTTGATAGGAGAGTAG	2.04
CGTCCCAGGTCAAGGTCAGTGAAAGAGACTCGAA	3.85
CGTCCAAGGTCAAGGTCAGTGGAAGAGACTCGAA	4.89
ATCGCTAGGTAAGACTCAGTTCAGTGAAGAACGC	-0.0263
TCATATAGGGAAACAGGTGAAAGTCCGTAAGTTA	0.918
TCATATAGGTAAACAGCTGAAAGTCCGTAAGTTA	1.06
CAAACTAGGTCAACGTCAAAGTCGGTTTGTGCCA	1.83
CGTCAAAGTTCAACTTAGGTAACGTAAAGCACGC	4.56
CCGACTGGGGCATAGGGTTACCATAAGCCAGCCC	0.304
AGAATGAGGGTAAGATCAGGGAAACAGAATACAT	-0.0914
TGAATTAGGTTATAAGATCAGGGAACGTTGCAAA	-0.0623
CCCAGTAGGTTATGGGGCATTCAGGCAACGGTGA	0.00537
ATATGTAGGTTAGCTGGGGTCATTCATACTAGGC	6.21
TCATATAGGTAAATGCTAGGTGGAAGTCCGATCT	0.687
GCTAGTTGGTTAGTAAAAGGTCACACACCGGTCG	3.93
TTACCAGGGTGAGCTGAGGTCGTTGATCCAACTC	4.58

Sequence	PBM binding z-score
GCAGACTGGTGAAACGCAGGTAACTCAGGGTGGC	-0.985
CTCGAAAGGTCGTTTGAGGTGAGTATACGGATAA	4.84
CGTCAAAGTTCAAGGTAACGAAACAGAAAGCAGC	3.7
GCTGCTAGGTCAATTGATGGTCAGCTAAAGCTCG	0.815
GATACAGGGTCAAGGCCAGAGAACGCGTATTGAT	3.99
ACTAGTTCGTCAGCTGAGGTCACACACAATTCGG	4.7
ATCTCTAGGTAAGAGTTCAGTGAATCCCGAGGAT	2.22
CGTCCAAGGTCAGAGAGGTCTGTGAATGCCGAGT	4.72
ACAATGAGGTTATACGTAGATCAGGGAAGAAAGT	1.5
TAGCCTAGGTCAGATCGGGCCAATATACGCTATA	1.01
TCTTGTAGATCAAGCAGGATAAGAAAGCCTGAGT	0.405
GCTTGTAGATCAAGGTTAGGAAAGACTAAGCTAA	-0.45
CAAACTAGGTCAAAGTCAAAGTCGGTTTGTGCCA	2.38
GCTAGGAGGACAAGGTCAGAGCTTTGTCCGTAGA	1.4
TCATACAGGTAATACAGGTGAAAGTCGGCATCTA	1.24
GCAAGCAGGCCATTTGGGTCACTCAATGACGGGC	0.865
GCTGCTAGGTCAACTGTTGGTCAGCTAAAGCTCG	1.39
ACTAGCAGGCCAAGTTTGGGTCACACAAACAAAG	0.933
CCAGACCGGTGAAAGGTAACTCAGTCTGGTACGC	0.137
TAGCCTAGGTCAGGCGGGCCAGTATAGTGTCGGC	0.804
